{"source": "paper PMC4102417"}
{"test_system": "murine 3T3 fibroblasts", "assay": "primary screen, percent viability or growth; higher = less effect of the substance", "protocol": "Similarly, for measuring the cytotoxicity concentration (CC50) for 3T3 fibroblast cells, cultures were incubated with drugs for 72 hours and developed using Alamar Blue (Alamar Biosciences Inc, Sacramento, CA) as previously described.", "units": {"Mammalian (3T3) cell % growth at 10 uM": "%"}}
{"smiles": "COC(=O)C1(C)CCC2(C)CCC3(C)C4=CC=C5C(=CC(=O)C(O)=C5C)C4(C)CCC3(C)C2C1", "note": "(stereo not shown)", "Mammalian (3T3) cell % growth at 10 uM": 0.6}
{"smiles": "COc1cc2nc(N3CCN(C(=O)c4ccco4)CC3)nc(N)c2cc1OC.Cl", "Mammalian (3T3) cell % growth at 10 uM": 70.7}
{"smiles": "CN(C)CCCN1c2ccccc2Sc2ccc(Cl)cc21", "Mammalian (3T3) cell % growth at 10 uM": 99.3}
{"smiles": "CC[C@@H]1/C=C/C=C/C[C@H](C)[C@@H](O)[C@](C)(O)C(=O)[C@H](C)[C@@H](O)[C@H](C)C(=O)[C@H](C)[C@@H](O)[C@H](C)/C=C/C(=O)O[C@H]2[C@@H](C)[C@@H](CC1)O[C@@]1(CC[C@@H](C)[C@@H](C[C@@H](C)O)O1)[C@@H]2C", "Mammalian (3T3) cell % growth at 10 uM": 57.7}
{"smiles": "CNc1ccccc1C(=O)N1CCc2c([nH]c3ccccc23)C1=O", "Mammalian (3T3) cell % growth at 10 uM": 75.7}
{"smiles": "CN(C)CCCN1c2ccccc2CCc2ccc(Cl)cc21.Cl", "Mammalian (3T3) cell % growth at 10 uM": 84.6}
{"smiles": "COC1C=CC23c4cc5c(cc4CN(CC2O)C3C1)OCO5", "note": "(stereo not shown)", "Mammalian (3T3) cell % growth at 10 uM": 36.2}
{"smiles": "NCCCCNCCCN", "Mammalian (3T3) cell % growth at 10 uM": 41}
{"smiles": "C=C1c2c(Cl)ccc(O)c2C(O)=C2C(=O)[C@]3(O)C(=O)/C(=C(/N)O)C(=O)[C@@H](N(C)C)[C@@H]3[C@@H](O)[C@H]12.O=C(O)c1cc(S(=O)(=O)O)ccc1O", "Mammalian (3T3) cell % growth at 10 uM": 60.9}
{"smiles": "C=CC(C)(O)CCC1C(=C)CC(OC(C)=O)C2C(C)(C)CCCC12C", "note": "(stereo not shown)", "Mammalian (3T3) cell % growth at 10 uM": 63.7}
{"smiles": "Cc1coc2c1C(=O)C(=O)c1c-2ccc2c1CCCC2(C)C", "Mammalian (3T3) cell % growth at 10 uM": 44.3}
{"smiles": "CCN(CCCCOC(=O)c1ccc(OC)c(OC)c1)C(C)Cc1ccc(OC)cc1", "note": "(stereo not shown)", "Mammalian (3T3) cell % growth at 10 uM": 92.3}
{"smiles": "Cl.Cl.O=C1c2c(O)ccc(O)c2C(=O)c2c(NCCNCCO)ccc(NCCNCCO)c21", "Mammalian (3T3) cell % growth at 10 uM": 14}
